Test results: PubChem BioAssay (Tox21)
“And” between values parts separate entries of the source, which are not always exact repeats. Equal entries are not always repeated. Results filed as inconclusive are left out. Where a call stands in place of a potency, no number is given. The source holds several records for some structures; these can differ, active in one and inactive in another. The source made the active and inactive calls. Calls follow the shape of the dose curve; as a rule, active = well fitted cell-killing curve with a large enough effect in the repeat runs; inconclusive = weak or mixed curves, or effect the other way; inactive = no such curve, though single readings can be large or run the other way.

Test: qHTS assay to identify small molecule agonists of the RXR signaling pathway - cell viability counter screen (AID 1159529); also: nearly all actives have a fitted effect of over 50% in size
Settings: RXR-alpha-bla HEK293T viability, CellTiter-Glo, 16 h; series mostly up to 76.8 µM
Text: National Center for Advancing Translational Sciences [NCATS]
NIH Chemical Genomics Center [NCGC]
U.S. Environmental Protection Agency [EPA]
National Institutes of Environmental Health Sciences [NIEHS]
National Toxicology Program [NTP]
U.S. Food and Drug Administration [FDA]
The Retinoid X receptor (RXR), a nuclear hormone receptor expressed in liver, spleen, placenta, epidermis, central nervous system. These receptors are able to form homo and heterodimers with other nuclear receptors and due to this heterodimerizing ability, RXR functions as master regulators producing diverse physiological effects. Three subtypes of RXR exist; alpha, beta and gamma. Retinoid X receptor alpha (RXR-alpha) has potential roles in metabolic signaling pathways, skin alopecia, dermal cysts, cardiac development, insulin sensitization etc. Therefore screening environmental chemicals on RXR-alpha signaling can be used for the studies focused on such therapeutic applications. For quantification of RXR-alpha ligands signaling, GeneBLAzer RXR alpha-UAS-bla HEK 293T (Life Technologies, Carlsbad, CA) cells containing a beta-lactamase reporter-gene under control of Retinoid X receptor-alpha response element were used to screen Tox21 10K library. The cytotoxicity of the Tox21 compound library against the RXR-alpha HEK 293T cell line was tested in parallel by measuring cell viability using CellTiter-Glo assay (Promega Corporation, Madison, WI) in the same wells.
Tox21 Assay Protocol Summary:
RXR-alpha HEK 293T cells were dispensed at 2,000 cells/6 uL of assay medium containing 2% charcoal-stripped FBS using a Multidrop Combi (ThermoFisher Scientific, Waltham, MA) dispenser. The assay was performed in black wall/clear-bottom 1536-well plates (Greiner Bio-One North America Inc. Monroe, NC). Tetraoctyl ammonium bromide was used as a positive control in the cytotoxicity screen. After the assay plates were incubated at 37 C and 5% CO2 for 5 hr, 23 nL of compounds dissolved in DMSO, positive control or DMSO only were transferred to the assay plate by a Pintool station (Kalypsys, San Diego, CA). The assay plates were incubated at 37 C and 5% CO2 for 16 hr. One uL of LiveBLAzer B/G FRET substrate (Life Technologies) was added using a Flying Reagent Dispenser (FRD) (Aurora Discovery, San Diego, CA) and the plates were incubated at room temperature for 2 hr. Fluorescence intensity (405 nm excitation, 460/530 nm emission) was measured using an Envision plate reader (PerkinElmer, Shelton, CT). For cytotoxicity, 4 uL/well of CellTiter-Glo reagent was added into the assay plates using an FRD. After 30 min incubation at room temperature, the luminescence intensity was measured using a ViewLux plate reader (PerkinElmer).
Potency is read from the fitted curve at half-maximal effect.

| SMILES | Potency |
| --- | --- |
| CCC(=O)O[C@H]1[C@H](O[C@@H]2[C@@H](C)[C@H](O[C@H]3C[C@@](C)(OC)[C@@H](O)[C@H](C)O3)[C@@H](C)C(=O)O[C@H](CC)[C@@](C)(O)[C@H](O)[C@@H](C)C(=O)[C@H](C)C[C@@]2(C)O)O[C@H](C)C[C@@H]1N(C)C | inactive |
| Nc1ccc(N)c(Cl)c1 | 24.5 µM (active) and 49 µM (active) |
| CC1(C)NC(=O)N(c2ccc([N+](=O)[O-])c(C(F)(F)F)c2)C1=O | inactive |
| C[C@]12CC[C@@H]3c4ccc(O)cc4CC[C@H]3[C@@H]1CC[C@H]2O | inactive |
| Cc1ccc(S(=O)(=O)NCl)cc1 | inactive |
| Cc1ccc([N+](=O)[O-])c(C)c1 | 24.6 µM (active) and inactive |
| CNC[C@H](O)c1ccc(O)c(O)c1 | inactive |
| C=CN1CCCC1=O | inactive |
| C1CN(SSN2CCOCC2)CCO1 | 54.4 µM (active) |
| Cc1cccc(Nc2ccccc2C(=O)O)c1C | inactive |
| C=C[C@H]1CN2CC[C@H]1C[C@@H]2[C@@H](O)c1ccnc2ccc(OC)cc12 | inactive |
| CC(C)[C@@H]1CC[C@@H](C)CC1=O | inactive |
| CCCCCC=O | inactive |
| CCCCCCCCCCCCCO | inactive |
| CCO[Si](CCCNC(N)=O)(OCC)OCC | inactive |
| CC(=O)Oc1c(C)c(C)c2c(c1C)CC[C@@](C)(CCC[C@H](C)CCC[C@H](C)CCCC(C)C)O2 | inactive |
| c1ccc2cc3ccccc3cc2c1 | inactive |
| C=C1C[C@H]2[C@@H]3C=C(C)C4=CC(=O)CC[C@]4(C)[C@H]3CC[C@]2(C)[C@@]1(OC(C)=O)C(C)=O | inactive |
| CCCN1C=CN(C)C1 | inactive |
| c1ccc2c(c1)[nH]c1ccccc12 | inactive |

| SMILES | Potency |
| --- | --- |
| CC(=O)O[C@]1(C(C)=O)CC[C@H]2[C@@H]3C=C(C)C4=CC(=O)CC[C@]4(C)[C@H]3CC[C@@]21C | inactive |
| O=C(O)CCCC(=O)O | inactive |
| O=C(O)CCCCCCCCCCCC(=O)O | inactive |
| CCCCCCCCCCC(CO)CCCCCCCC (stereo not given) | inactive |
| CC1=CC(C)(C)Nc2ccccc21 | inactive |
| OC[C@@H](O)[C@@H](O[C@@H]1O[C@H](CO)[C@H](O)[C@H](O)[C@H]1O)[C@H](O)[C@@H](O)CO | inactive |
| CN(C)C | inactive |
| CC[C@]12CCCN3CCc4c(n(c5ccccc45)[C@@](O)(C(=O)OC)C1)[C@@H]32 | inactive |
| [Na+] | inactive |
| ClC/C=C/CCl | inactive |
| Cc1ccc(S(=O)(=O)O)cc1C | inactive |
| C=CCOC(=O)C(=C)C | inactive |
| Cc1ccc(N)c([N+](=O)[O-])c1 | inactive |
| C[C@]12C=CC(=O)C=C1CC[C@H]1[C@@H]3C[C@@H](O)[C@](O)(C(=O)CO)[C@@]3(C)C[C@H](O)[C@@]12F | inactive |
| C=C[C@H]1CN2CC[C@H]1C[C@H]2[C@H](O)c1ccnc2ccc(OC)cc12 | inactive |
| Nc1cc(Cl)c(N)c(Cl)c1 | inactive |
| CC(=O)[C@@]1(O)CC[C@H]2[C@@H]3C[C@H](C)C4=CC(=O)C=C[C@]4(C)[C@@]3(F)[C@@H](O)C[C@@]21C | inactive |
| Cc1ccc(/C(=C\CN2CCCC2)c2ccccn2)cc1 | inactive |
| CCC(Cc1c(I)cc(I)c(N)c1I)C(=O)O (stereo not given) | inactive |
| COC(=O)c1ccc(C)cc1 | inactive |
